Experimental data reported in PubChem BioAssay (Tox21).
Inconclusive results are not listed. Active and inactive are the calls of the source. Unless noted, the call rests on the fitted dose curve; in most records, active means well fitted curve in the direction sought with a large enough effect in the repeat runs; inconclusive means weak or mixed curves; inactive means no such curve, though single readings can be large; an effect the other way counts as inactive or inconclusive.

Experiments:
[1] = molecular target: Aryl hydrocarbon receptor (Homo sapiens) (UniProt P35869); assay: qHTS assay to identify small molecule that activate the aryl hydrocarbon receptor (AhR) signaling pathway (AID 743085);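 further: HG2L7.5c1 human HepG2 liver cells with stably integrated DRE-driven firefly reporter; series mostly up to about 70 µM; nearly all actives have a fitted effect of over 15% in size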
How it was run: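 Luminescence read-out: ONE-Glo reagent, 30 min at room temperature, in HG2L7.5c1 HepG2 reporter cells treated 24 h at 37C. Viability was measured beforehand by CellTiter-Fluor fluorescence after 30 min at 37C.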

[2] = qHTS assay to identify small molecule that activate the aryl hydrocarbon receptor (AhR) signaling pathway - cell viability counter screen (AID 743086);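 further: HepG2 liver cells carrying the AhR DRE luciferase reporter; series mostly up to about 70 µM; nearly all actives have a fitted effect of over 45% in size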
How it was run: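 Cytotoxicity counter screen: CellTiter-Fluor signal (30 min, 37 C) in 4000 HepG2 cells/well carrying the DRE-luciferase reporter, following 24 h compound exposure at 37 C.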

[3] = molecular target: Peroxisome proliferator-activated receptor gamma (Homo sapiens) (UniProt P37231); assay: qHTS assay to identify small molecule agonists of the peroxisome proliferator-activated receptor gamma (PPARg) signaling pathway (AID 743094; active means well fitted activation curve with a large enough effect in the signal ratio in the repeat runs, not every such curve was filed as active; the % refers to the signal ratio)
How it was run: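 Reporter activation was scored by fluorescence of cleaved LiveBLAzer B/G substrate (1 h, room temperature) in PPARg-bla HEK293H cells previously treated 17 h at 37C with DMSO-dissolved compounds.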

[4] = qHTS assay to identify small molecule antagonists of the peroxisome proliferator-activated receptor gamma (PPARg) signaling pathway - cell viability counter screen (AID 743194); further: nearly all actives have a fitted effect of over 55% in size
How it was run: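 Viability was measured as CellTiter-Glo luminescence in GeneBLAzer PPARg UAS-bla HEK293H cells. These cells had been exposed 17 h at 37 C to compounds together with rosiglitazone at 50 nM final, with the beta-lactamase readout taken in the same wells.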

[5] = qHTS assay for small molecule agonists of the antioxidant response element (ARE) signaling pathway (AID 743202; active means well fitted activation curve with a large enough effect in the signal ratio in the repeat runs, not every such curve was filed as active; the % refers to the signal ratio)
How it was run: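 Beta-lactamase reporter activity, read as fluorescence intensity, reflects ARE/Nrf2 pathway induction in HepG2 cells after 16 h compound exposure at 37 C; substrate loading was 2 h at room temperature.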

[6] = qHTS assay for small molecule agonists of the antioxidant response element (ARE) signaling pathway - cell viability counter screen (AID 743203; calls by dose curve; further: nearly all actives have a fitted effect of over 55% in size)
How it was run: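 Viability counter screen: stably transfected ARE-bla HepG2 line, 16 hrs compound exposure at 37C/5% CO2, ATP-based CellTiter-Glo luminescence measured in the reporter wells.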

[7] = qHTS assay for small molecule activators of the heat shock response signaling pathway - cell viability counter screen (AID 743209); further: nearly all actives have a fitted effect of over 50% in size
How it was run: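 Viability of HSE-bla HeLa cells is measured with CellTiter-Glo in the wells already used for the reporter read. Compound exposure lasts 5 h at 37 C, and luminescence is read after 30 min at room temperature.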

[8] = qHTS assay for small molecule activators of the heat shock response signaling pathway (AID 743210; active means well fitted activation curve with a large enough effect in the signal ratio in the repeat runs, with a control signal flat, not every such curve was filed as active; the % refers to the signal ratio;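 further: HeLa cells with beta-lactamase reporter driven by heat shock elements; series mostly up to about 63 µM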)
How it was run: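 Fluorescence from a cleaved B/G FRET substrate (2.5 h, room temp) reports HSE-driven beta-lactamase in HeLa cells treated 5 h at 37 C with DMSO-dissolved compounds.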

[9] = qHTS assay to identify small molecule agonists of the peroxisome proliferator-activated receptor delta (PPARd) signaling pathway - cell viability counter screen (AID 743211); further: nearly all actives have a fitted effect of over 55% in size
How it was run: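 Read-out: CellTiter-Glo luminescence, 30 min RT, measured in the same wells as the beta-lactamase reporter. Cells: GeneBLAzer PPAR delta UAS-bla HEK293H, 3000 cells/well, compound exposure 17 h at 37C.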

[10] = qHTS assay to identify small molecule antagonists of the peroxisome proliferator-activated receptor delta (PPARd) signaling pathway - cell viability counter screen (AID 743213); further: nearly all actives have a fitted effect of over 50% in size
How it was run: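 HEK293H PPARd UAS-bla cells, 5 h pre-incubation, compound + L165041 300 nM final, 17 h 37 C; B/G FRET substrate 2 h RT; then CellTiter-Glo 30 min RT, luminescence.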

[11] = molecular target: Bile acid receptor (Homo sapiens) (UniProt Q96RI1); assay: qHTS assay to identify small molecule antagonists of the farnesoid-X-receptor (FXR) signaling pathway (AID 743217; active means well fitted inhibition curve with a large enough effect in the signal ratio in the repeat runs, not every such curve was filed as active; the % refers to the signal ratio)
How it was run: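 Screen of the Tox21 10K library in quantitative HTS format using FXR-UAS-bla HEK 293T reporter cells. Agonist chenodeoxycholic acid, 50 uM final, added with compounds; 16 h incubation at 37 °C; beta-lactamase FRET fluorescence measured.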

[12] = qHTS assay to identify small molecule agonists of the farnesoid-X-receptor (FXR) signaling pathway - cell viability counter screen (AID 743218); further: nearly all actives have a fitted effect of over 45% in size
How it was run: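 Viability of FXR-bla HEK 293T cells is measured by ATP-based CellTiter-Glo luminescence following 16 h compound treatment at 37 C and a prior 2 h room-temperature beta-lactamase substrate step.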

[13] = molecular target: Bile acid receptor (Homo sapiens) (UniProt Q96RI1); assay: qHTS assay to identify small molecule agonists of the farnesoid-X-receptor (FXR) signaling pathway (AID 743220; active means well fitted activation curve with a large enough effect in the signal ratio in the repeat runs, not every such curve was filed as active; the % refers to the signal ratio)
How it was run: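 FXR-UAS-bla HEK 293T cells carrying a UAS-driven beta-lactamase reporter were plated for 5 h at 37C/5% CO2, then exposed to DMSO-dissolved Tox21 10K compounds for 16 h at 37C. A LiveBLAzer B/G FRET substrate was loaded for 2 h at room temperature before fluorescence reading.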

[14] = qHTS assay to identify small molecule antagonists of the farnesoid-X-receptor (FXR) signaling pathway - cell viability counter screen (AID 743221; active means well fitted cell-killing curve with a large enough effect in the repeat runs, not every such curve was filed as active; further: nearly all actives have a fitted effect of over 50% in size)
How it was run: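 HEK 293T FXR-bla cells, 5 h pre-incubation; compound + CDCA 50 uM final, 16 h, 37 C; beta-lactamase FRET read first, then CellTiter-Glo luminescence, 30 min RT.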

[15] = molecular target: Vitamin D3 receptor (Homo sapiens) (UniProt P11473); assay: qHTS assay to identify small molecule agonists of the vitamin D receptor (VDR) signaling pathway (AID 743222; calls by dose curve)
How it was run: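 Fluorescence from cleaved LiveBLAzer B/G FRET substrate served as readout. VDR-bla cells had been treated 16 h at 37C with test compounds in DMSO, following a 4 h settling period, and substrate was loaded for 2 h at RT.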

[16] = molecular target: Vitamin D3 receptor (Homo sapiens) (UniProt P11473); assay: qHTS assay to identify small molecule antagonists of the vitamin D receptor (VDR) signaling pathway (AID 743223; active means well fitted inhibition curve with a large enough effect in the signal ratio in the repeat runs, not every such curve was filed as active; the % refers to the signal ratio)
How it was run: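 Beta-lactamase reporter read-out: FRET substrate fluorescence after 2 h at room temperature, following 16 h exposure of VDR-bla cells to test compound plus 3 nM (final) 1alpha,25-dihydroxyvitamin D3 agonist at 37C.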

[17] = molecular target: Peroxisome proliferator-activated receptor delta (Homo sapiens) (UniProt Q03181); assay: qHTS assay to identify small molecule agonists of the peroxisome proliferator-activated receptor delta (PPARd) signaling pathway (AID 743212; calls by dose curve)
How it was run: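 Steps: seed PPARd-bla HEK293H cells; incubate 5 h, 37 C, 5% CO2; add compounds in DMSO; incubate, 37 C; add LiveBLAzer B/G FRET substrate; hold 2 h at room temperature; measure fluorescence.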

[18] = molecular target: Peroxisome proliferator-activated receptor delta (Homo sapiens) (UniProt Q03181); assay: qHTS assay to identify small molecule antagonists of the peroxisome proliferator-activated receptor delta (PPARd) signaling pathway (AID 743215; active means well fitted inhibition curve with a large enough effect in the signal ratio in the repeat runs, not every such curve was filed as active; the % refers to the signal ratio;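 further: cells stimulated with agonist L165041 at 300 nM final during compound exposure; series mostly up to about 62 µM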)
How it was run: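 Plated HEK293H PPARd-bla cells rested 5 h at 37 C and 5% CO2. Compound, then agonist L165041 at 300 nM final, was added; 17 h at 37 C followed. Substrate loading, 2 h room temperature, fluorescence measured.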

[19] = molecular target: Peroxisome proliferator-activated receptor gamma (Homo sapiens) (UniProt P37231); assay: qHTS assay to identify small molecule antagonists of the peroxisome proliferator-activated receptor gamma (PPARg) signaling pathway (AID 743191; calls by dose curve; further: series mostly up to about 63 µM; nearly all actives have a fitted effect of over 30% in size)
How it was run: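 Beta-lactamase reporter under UAS control in HEK293H PPARg-bla cells; compound treatment 17 h at 37C. Read-out: fluorescence intensity after 1 h room-temperature incubation with LiveBLAzer B/G FRET substrate.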

Measured: Potency

Chain of Peroxisome proliferator-activated receptor gamma (Homo sapiens) (P37231 whole entry, looked up): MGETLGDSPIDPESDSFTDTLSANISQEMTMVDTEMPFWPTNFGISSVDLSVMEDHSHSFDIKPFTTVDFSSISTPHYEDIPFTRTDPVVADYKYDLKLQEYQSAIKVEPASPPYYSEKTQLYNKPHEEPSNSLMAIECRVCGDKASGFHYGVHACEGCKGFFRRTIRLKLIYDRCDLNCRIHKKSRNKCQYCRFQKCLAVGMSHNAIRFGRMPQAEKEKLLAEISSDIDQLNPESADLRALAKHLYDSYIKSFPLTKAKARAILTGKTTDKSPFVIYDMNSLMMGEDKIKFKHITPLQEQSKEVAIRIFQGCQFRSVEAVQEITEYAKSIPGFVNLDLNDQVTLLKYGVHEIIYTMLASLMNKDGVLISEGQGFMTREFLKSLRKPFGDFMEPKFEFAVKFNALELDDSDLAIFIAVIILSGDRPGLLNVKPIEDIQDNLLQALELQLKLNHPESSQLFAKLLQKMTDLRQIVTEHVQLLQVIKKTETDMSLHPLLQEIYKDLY
Chain of Aryl hydrocarbon receptor (Homo sapiens) (P35869 whole entry, looked up): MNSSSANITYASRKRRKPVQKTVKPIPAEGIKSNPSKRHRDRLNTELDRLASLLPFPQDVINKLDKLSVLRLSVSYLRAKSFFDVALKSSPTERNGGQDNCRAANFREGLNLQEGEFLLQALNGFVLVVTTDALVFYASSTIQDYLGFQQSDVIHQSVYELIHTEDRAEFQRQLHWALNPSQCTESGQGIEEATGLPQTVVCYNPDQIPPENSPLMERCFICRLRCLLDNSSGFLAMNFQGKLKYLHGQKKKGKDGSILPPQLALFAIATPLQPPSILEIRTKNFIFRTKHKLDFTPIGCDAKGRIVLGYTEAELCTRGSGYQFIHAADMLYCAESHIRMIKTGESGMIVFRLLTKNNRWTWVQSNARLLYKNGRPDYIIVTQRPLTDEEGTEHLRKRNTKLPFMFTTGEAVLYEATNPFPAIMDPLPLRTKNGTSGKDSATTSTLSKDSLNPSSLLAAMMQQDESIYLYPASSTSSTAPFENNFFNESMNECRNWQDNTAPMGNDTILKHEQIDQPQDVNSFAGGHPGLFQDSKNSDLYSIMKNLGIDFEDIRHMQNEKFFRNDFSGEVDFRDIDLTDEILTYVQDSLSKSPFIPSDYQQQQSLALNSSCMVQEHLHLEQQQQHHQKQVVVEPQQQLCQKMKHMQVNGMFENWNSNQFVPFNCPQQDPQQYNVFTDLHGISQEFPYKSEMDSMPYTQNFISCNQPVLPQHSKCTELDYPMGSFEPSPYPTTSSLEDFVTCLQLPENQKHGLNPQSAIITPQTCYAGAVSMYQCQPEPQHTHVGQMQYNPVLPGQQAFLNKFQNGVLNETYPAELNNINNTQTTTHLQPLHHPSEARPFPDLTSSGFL
Chain of Vitamin D3 receptor (Homo sapiens) (P11473 whole entry, looked up): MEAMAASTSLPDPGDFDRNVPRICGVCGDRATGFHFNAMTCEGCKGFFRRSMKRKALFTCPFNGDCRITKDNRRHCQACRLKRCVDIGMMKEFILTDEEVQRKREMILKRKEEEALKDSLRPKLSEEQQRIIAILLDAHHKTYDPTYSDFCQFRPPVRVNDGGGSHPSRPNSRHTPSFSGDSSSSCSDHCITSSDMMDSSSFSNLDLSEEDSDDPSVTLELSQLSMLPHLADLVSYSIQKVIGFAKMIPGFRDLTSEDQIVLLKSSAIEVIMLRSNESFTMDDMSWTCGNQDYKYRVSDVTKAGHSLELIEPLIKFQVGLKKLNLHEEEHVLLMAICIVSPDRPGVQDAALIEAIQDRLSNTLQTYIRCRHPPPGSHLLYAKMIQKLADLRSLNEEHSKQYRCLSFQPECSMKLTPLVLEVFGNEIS
Chain of Peroxisome proliferator-activated receptor delta (Homo sapiens) (Q03181 whole entry, looked up): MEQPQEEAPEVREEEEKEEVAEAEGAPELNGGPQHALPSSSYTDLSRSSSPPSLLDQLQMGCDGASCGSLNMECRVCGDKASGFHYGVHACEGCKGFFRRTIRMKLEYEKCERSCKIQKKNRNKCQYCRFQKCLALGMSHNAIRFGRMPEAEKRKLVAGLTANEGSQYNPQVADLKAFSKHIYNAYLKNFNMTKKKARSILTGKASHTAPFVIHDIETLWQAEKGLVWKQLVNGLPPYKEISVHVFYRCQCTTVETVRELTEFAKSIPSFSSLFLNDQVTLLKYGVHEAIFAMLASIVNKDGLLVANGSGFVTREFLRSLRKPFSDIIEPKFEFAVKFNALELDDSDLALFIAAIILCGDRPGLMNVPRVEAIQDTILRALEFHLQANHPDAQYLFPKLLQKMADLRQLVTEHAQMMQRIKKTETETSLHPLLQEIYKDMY
Chain of Bile acid receptor (Homo sapiens) (Q96RI1 whole entry, looked up): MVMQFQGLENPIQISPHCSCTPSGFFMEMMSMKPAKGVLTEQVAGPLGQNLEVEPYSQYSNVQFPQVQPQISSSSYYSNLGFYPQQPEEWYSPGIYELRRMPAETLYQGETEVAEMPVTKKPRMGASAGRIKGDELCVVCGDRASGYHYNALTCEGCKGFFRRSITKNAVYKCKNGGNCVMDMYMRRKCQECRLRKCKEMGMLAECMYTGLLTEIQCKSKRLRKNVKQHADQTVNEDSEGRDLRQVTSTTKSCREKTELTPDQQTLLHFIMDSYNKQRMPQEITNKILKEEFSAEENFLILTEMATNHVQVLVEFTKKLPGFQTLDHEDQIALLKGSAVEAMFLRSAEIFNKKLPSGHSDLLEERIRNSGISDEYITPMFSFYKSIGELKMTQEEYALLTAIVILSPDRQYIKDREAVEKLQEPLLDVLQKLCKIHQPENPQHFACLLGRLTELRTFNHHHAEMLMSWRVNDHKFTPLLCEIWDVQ

CCC(C)(C)C
not listed: [17] | [18] | [19]
inactive: all other assays above

CC(CN1CC(=O)NC(=O)C1)N1CC(=O)NC(=O)C1 (stereo not given)
not listed: [2] | [5] | [11] | [13] | [16] | [19]
inactive: all other assays above

N#CC1(N)CCCCC1
not listed: [3] | [4] | [11] | [13] | [17] | [18]
inactive: all other assays above

COC(=O)/C=C(\C)CCC=C(C)C
not listed: [5] | [11] | [13]
inactive: all other assays above

CC(=O)c1ccc(O)c(C(N)=O)c1
not listed: [1] | [2] | [3] | [12] | [16]
inactive: all other assays above

CC(C)(C)NCC(O)COc1cccc2c1CCC(=O)N2 (stereo not given)
not listed: [3] | [11] | [13] | [16]
inactive: all other assays above

CN(C)CCc1c[nH]c2ccc(C[C@H]3COC(=O)N3)cc12
not listed: [4] | [15] | [16] | [17] | [18]
inactive: all other assays above

CC(=O)/C=C/C=C1/C2CCC(C2)C1(C)C (stereo not given)
not listed: [1] | [2] | [3] | [7] | [17] | [18]
inactive: all other assays above

Cc1ccc(O)c(C(=O)c2ccccc2)c1
not listed: [11] | [13] | [16] | [19]
inactive: all other assays above

CC(C)CC(O)Cc1ccccc1 (stereo not given)
not listed: [4] | [11] | [13] | [16]
inactive: all other assays above

CCc1ccc(CC)cc1
not listed: [3] | [4] | [9] | [11] | [13] | [17] | [18]
inactive: all other assays above

C[C@@H]1CCC[C@H](C)N1CCCC(O)(c1ccccc1)c1ccccn1 (stereo not given in full)
inactive: [19] | [4] | [5] | [6] | [7] | [8] | [9] | [17] | [12] | [14]

C=CC(=O)OCCOCCOCC
inactive: [1] | [2] | [3] | [19] | [4] | [6] | [9] | [10] | [12] | [14]

CCN(CC)CC(=O)Oc1ccc(NC(C)=O)cc1
not listed: [1] | [2] | [3] | [16]
inactive: all other assays above

O=C1CCCc2c(O)cccc21
not listed: [1] | [2] | [3] | [5] | [17] | [18]
inactive: all other assays above

CCCCC(O)/C=C(C)/C=C/C=C/C(=O)N1CCCC1=O (stereo not given)
not listed: [1] | [2] | [3] | [7]
inactive: all other assays above

COC(=O)c1cc(Cl)c(NC(C)=O)cc1OC
not listed: [1] | [2] | [3]
inactive: all other assays above
